# Compound activity deposited in PubChem by Center for Chemical Genomics, University of Michigan.
# Shown is part of a subset that was picked to be rich in hits.
# Dicer inh: inhibitors of human Dicer processing of pre-microRNA. z-score at 25 µM. cat-ELCCA pre-miR-21 Dicer processing, chemiluminescence; active compounds read high. 47,000 compounds, 6% hits; in the data active = z-score above about 3, passing the limit was not always enough;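 also: plate controls were vehicle for no effect and no enzyme for full effect; higher signal means more uncleaved substrate so more Dicer inhibition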
# * hit, by the source's call.
SMILES,Dicer inh
COC(=O)c1ccc(Br)cc1,0.38
Cc1ccc(S(=O)(=O)N2CCCCC2)cc1-c1nnc2c3ccccc3c(C)nn12,1.1
c1ccc2c(c1)CCN2Cn1nnc2ccccc21,4.4*
CC1=N/C(=C/c2ccc(Cl)c(Cl)c2)C(=O)O1,3.2*
CCC(C)(C)c1ccc(OCC(=O)Nc2ccc(Cl)c(N)c2)c(C(C)(C)CC)c1,-0.58
COC(=O)C1=C(C)Nc2[nH]c(=O)[nH]c(=O)c2C1c1ccc(Br)cc1 (configuration not stated),1.2
Cc1ccc(S(=O)(=O)NC(C)(C)C)cc1,-0.97
c1ccc(-c2cn3c4ccccc4n(CCN4CCCCC4)c3n2)cc1,2.1
N#CC(C#N)(Cc1ccccc1)Cc1ccccc1,-0.84
COc1ccccc1N1CCN(S(=O)(=O)c2ccccc2)CC1,0.58
O=C(c1cccs1)c1nn(-c2ccccc2)c2nc(=O)cc(-c3ccccc3)n12,1.3
O=C1C2ON(c3ccccc3)C(c3ccncc3)C2C(=O)N1c1cccc(Br)c1 (configuration not stated),-0.46
CN(C)/C=N/C(=S)Nc1cccc(C(F)(F)F)c1,4.9*
OCCCNc1nc2nonc2nc1Nc1ccccc1,-0.78
CCOC(=O)c1c(NC(=O)Nc2ccc(C)cc2)sc2c1CCN(C)C2,2.1
COc1cc(C2Nc3cccc4cccc(c34)N2)ccc1O,3.6*
Nc1ccc(-c2nc3ccccc3s2)cc1,2.9
CCOC(=O)c1ccc(N2C(=O)C3ON(c4ccc(Cl)cc4)C(c4cccs4)C3C2=O)cc1 (configuration not stated),-0.45
CCOC(=O)c1sc(N2C(=O)c3oc4ccc(C)cc4c(=O)c3C2c2ccc(O)cc2)nc1C (configuration not stated),0.43
Cc1noc(NC(=O)c2ccc(C(F)(F)F)cc2)c1[N+](=O)[O-],4.6*
COCCCn1c2c(c(=O)[nH]c1=O)C(c1ccccc1)C1=C(N2)c2ccccc2C1=O (configuration not stated),0.35
CC1=CC(C)C2COC(c3ccc4c(c3)OCO4)C1C2C (configuration not stated),4*
CCC(C)Sc1cc(C(F)(F)F)c(C(=O)Nc2c(C)cccc2C)cn1 (configuration not stated),-1.3
CCOc1cc(C2Nc3ccc4ccccc4c3C3=C2C(=O)CCC3)ccc1O (configuration not stated),1.7
COC1=C(OC)C2(C=CC1=O)CC(C)(C)N=C2SC (configuration not stated),1.1
SMILES,Dicer inh
C=CCOC(=O)c1sc(N2C(=O)c3oc4ccccc4c(=O)c3C2c2ccc(O)cc2)nc1C (configuration not stated),-0.31
CCc1ccn2cc(-c3ccc(F)cc3)nc2c1,-0.11
Clc1ccc(N2C=Nc3cc(Cl)c(Cl)cc3C2)cc1Cl,3.1*
Cc1c(C(=O)N(Cc2ccc(C(C)C)cc2)C2CCS(=O)(=O)C2)oc2ccccc12 (configuration not stated),-0.04
Cc1[nH]nc(-c2ccc(O)c(C)c2O)c1Oc1ccccc1,3.1*
CCOC(=O)C1=C(C)N=C2SCC(=O)N2C1c1ccc(OC)cc1 (configuration not stated),0.93
OCCNCC(O)Cn1c2ccccc2c2ccccc21 (configuration not stated),4.5*
COC(=O)C(C)(C)S(=O)(=O)c1ccc(C(F)(F)F)cn1,-0.28
COc1cc2c(cc1OC)-c1c(C#N)c(-c3ccc4c(c3)OCO4)c(C(C)=O)n1CC2,1.8
O=C(c1sc2ccccc2c1Cl)N1CCOCC1,0.17
O=C1CSC(=Nc2ccc(Cl)cc2)N1Cc1ccco1,-0.33
CCCN1C(=O)C(O)(CC(=O)c2ccc(C)o2)c2cc(Br)ccc21 (configuration not stated),-0.06
Nc1ccc(CCc2nc3cc(N)ccc3o2)cc1,3.9*
CC1(C)CC(=O)C2=C(C1)Nc1ncnn1C2c1cccnc1 (configuration not stated),0.36
CCCCOc1ccc(-c2nnc(N)s2)cc1,2.7
N#CCc1cn(-c2ccccc2)nc1-c1ccccc1,0.89
Cc1nc([N+](=O)[O-])cn1C(C)C(=O)c1ccc(-c2ccccc2F)cc1 (configuration not stated),-0.65
COC(=O)c1scc(NS(=O)(=O)c2ccccc2)c1C(=O)OC,0.3
CCOc1cc2nc3c4ccccc4n(C(C)C)c3nc2cc1OCC,-1.2
O=C(O)C(F)(F)C(F)(F)C(=O)NCc1cccc(Cl)c1,-0.85
O=c1ccc2ccccc2n1Nc1ccc(Br)cc1,-0.16
FC(F)(F)c1cnc(NN2C3CSC2CS3)c(Cl)c1,-1.2
Cc1nnc2n1NC(c1ccc(Cl)cc1)C(C(=O)NCC1CCCO1)S2 (configuration not stated),2.4
Cc1cc(C)c2c(N)c(S(=O)(=O)Cc3ccccc3)sc2n1,4.1*
CCCc1cnc(NCCNCC(O)COc2ccccc2)nc1 (configuration not stated),-1.1
SMILES,Dicer inh
CSc1scc(-c2cccs2)c1CNC(=O)c1ccccc1Cl,-0.94
CC(C)(C)c1cc(C(=O)Nc2nnc(C3CC3)s2)n(Cc2ccc(Cl)cc2Cl)n1,-0.37
Cc1ccc(Nc2cc(-c3ccccc3)nc3ncnn23)cc1,3.2*
OC(c1ccc(Br)cc1)C1CC1 (configuration not stated),2.1
O=C1CC(NCc2ccc(Cl)cc2)C(=O)N1c1ccc(Br)cc1 (configuration not stated),-3.3
CCCCOC(=O)CCc1nc2ccccc2[nH]c1=O,0.6
Cc1ccc(NS(=O)(=O)c2ccc(Cl)cc2)c(N)c1,2.8
CCCc1cnc(N2CCN(S(=O)(=O)c3ccc(CNC(=O)c4ccccc4)s3)CC2)nc1,1.2
COc1ccc(C2c3c(oc4ccccc4c3=O)C(=O)N2c2ccccn2)cc1 (configuration not stated),4.1*
